Screen size: about 320,000 compounds; about 22,000 (6.9%) were called active. Roughly 27% stayed inconclusive and do not appear here. The entries come from a sample that favours actives as a whole. Entries that show only a call come without a potency. Unmarked numbers belong to inactive results. Calls come from the whole dose curve; as a rule, active = well fitted inhibition curve with a large enough effect; inconclusive = small, poorly fitted or top-dose-only effect, or another doubt; inactive = no such curve, though single readings can be large or run the other way.
Assay: Primary qHTS for delayed death inhibitors of the malarial parasite plastid, 96 hour incubation
Conditions: P. falciparum luciferase reporter growth; series mostly up to 28.7 µM
Outline: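 Readout is luminescence from an integrated firefly luciferase in P. falciparum. Red cells, 2% hematocrit and 0.05% parasitemia final, were cultured with compound through two parasite generations (96 hours) at 37 C, 5% CO2.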
Potency is the fitted concentration of half-maximal effect.

Row | SMILES | Potency | activity change, negative = inhibition
1 | Cc1ccc(CN(Cc2cccnc2)C(=S)Nc2cccc(Cl)c2C)cc1 | inactive | –
2 | CC(Oc1cc2oc(=O)c3c(c2cc1Cl)CCCC3)C(=O)NCc1ccncc1 (centres undefined) | inactive | –
3 | COc1cccc(OCc2cc(/C=N/NC(=O)c3nc(Cl)c(Cl)c(N)c3Cl)ccc2OC)c1 | 13.1 µM (active) | –
4 | CN(C)Cc1c(C(=O)N/N=C/c2ccccc2OCc2ccc(F)cc2)nnn1-c1nonc1N | inactive | –
5 | COc1ccc(CCNC(=O)NS(=O)(=O)c2ccc(C)cc2)cc1OC | inactive | –
6 | Cc1ccc(S(=O)(=O)CC(=O)NC(C)c2ccccc2)cc1 (centres undefined) | inactive | –
7 | CC(C)(C)C(=O)Nc1ccc(-c2cn3cccnc3n2)cc1 | inactive | –
8 | COc1cc2c(cc1OC)C(c1ccc(C)o1)CC(=O)N2 (centres undefined) | 13.1 µM (active) | –
9 | COc1cc(N=Cc2c(O)c3ccccc3oc2=O)c(OC)cc1Cl | inactive | –
10 | CCCN(c1ccc(C)cc1)c1nc(=O)c2cccnc2s1 | 6.57 µM (active) | –
11 | O=C(CN1CCCCCC1)Nc1ccc(Br)cc1[N+](=O)[O-] | inactive | –
12 | O=C(NN1C(=O)C2C3C=CC(O3)C2C1=O)c1ccccc1 (centres undefined) | 11.7 µM (active) | –
13 | CC(Oc1ccc(F)cc1)C(=O)Nc1cc(S(=O)(=O)N2CCOCC2)ccc1N1CCN(C)CC1 (centres undefined) | inactive | –
14 | CSCCC(NC(=O)c1ccco1)C(=O)Nc1cc(C)ccn1 (centres undefined) | inactive | –
15 | CCN(CC(=O)Nc1ccccc1C(F)(F)F)C(=O)CSCc1c(C)noc1C | inactive | –
16 | COc1ccccc1NS(=O)(=O)c1ccc(C(=O)N2CCN(c3ccccc3O)CC2)cc1 | 11.7 µM (active) | –
17 | Cc1ccccc1NCC(=O)N/N=C\c1ccc([N+](=O)[O-])s1 | inactive | –
18 | CCC(CCC(C)C1CCC2C3CC=C4CC(O)CC[C@@]4(C)C3CC[C@@]12C)C(C)C (some centres undefined) | inactive | –
19 | Cc1c(C)n2c(SCC(=O)N3CCCC3)nnc2[nH]c1=O | inactive | –
20 | Cn1c(O)c(C=NCCN2CCNCC2)c(=O)n(C)c1=O | 9.28 µM (active) | –
21 | CCOc1ncccc1C(=O)OCC(=O)Nc1cccc(S(=O)(=O)N2CCCCCC2)c1 | inactive | –
22 | CC(C)[C@@H](NC(=O)OC(C)(C)C)C(=O)NCC1CCC(C(=O)N[C@@H](Cc2ccccc2)C(=O)O)CC1 (some centres undefined) | inactive | –
23 | COc1cc(C(c2c(NC(=O)c3ccco3)sc(C)c2C)N2CCOCC2)cc(OC)c1OC (centres undefined) | 3.7 µM (active) | –
24 | COc1ccc(C(CNC(=O)COc2ccc([N+](=O)[O-])cc2)N2CCCCC2)cc1 (centres undefined) | inactive | –
25 | COc1ccc(C(=O)OCC(=O)Nc2ccc3[nH]c(=O)[nH]c3c2)c(OC)c1OC | inactive | –
26 | COCCNC(=O)c1ccc2nc(Cc3ccc(OC)c(OC)c3)oc2c1 | inactive | –

Row | SMILES | Potency | activity change, negative = inhibition
27 | Cn1c(=O)cc(SCC(=O)N2CCN(C(=O)c3ccco3)CC2)c2ccccc21 | inactive | –
28 | Cc1ccc(-c2noc(CNC(=O)c3ccoc3C)n2)cc1 | inactive | –
29 | COCCCNS(=O)(=O)c1cccc(S(=O)(=O)c2cccc(S(=O)(=O)NCCCOC)c2)c1 | inactive | –
30 | O=C(NCc1ccncc1)C1CCCN(S(=O)(=O)c2ccc(Br)cc2)C1 (centres undefined) | inactive | –
31 | O=C(NNC(=O)C(O)c1ccccc1)NC1CCCCC1 (centres undefined) | inactive | –
32 | Cc1cccc(NC(=O)NC(=S)NC(=O)c2ccccc2)c1 | inactive | –
33 | CCN(CC(=O)Nc1cccc(S(N)(=O)=O)c1)Cc1nc2ccccc2c(=O)[nH]1 | inactive | –
34 | CCOc1ccccc1NC(=O)Cc1cccs1 | inactive | –
35 | COc1ccccc1C(=O)COC(=O)CNS(=O)(=O)c1ccc(NC(C)=O)cc1 | inactive | –
36 | CN(CC(=O)O)S(=O)(=O)c1ccc2oc3ccccc3c2c1 | inactive | –
37 | CCc1[nH]nc(C(=O)N2CCCC(CO)(Cc3ccc(F)cc3F)C2)c1C (centres undefined) | inactive | –
38 | Cc1cc(C)cc(NC(=O)COc2coc(CN3CCN(c4ccccc4)CC3)cc2=O)c1 | inactive | –
39 | COC(=O)C1=C(c2ccc(F)cc2OCc2ccccc2)C[C@@H]2CC[C@H]1N2C(=O)NCc1ccc2[nH]ccc2c1 | 5.86 µM (active) | –
40 | Cc1cccc(NC(=S)NC(=O)c2ccc(Br)o2)c1 | inactive | –
41 | O=C(NC(=S)Nc1ccc(Cl)cc1Cl)C1CC1 | inactive | –
42 | CC(=O)Nc1ccc(C(=O)N(C2=NC(C)CS2)c2ccc(Cl)cc2)cc1 (centres undefined) | inactive | –
43 | COC(=O)c1sc(NC(=S)NC(=O)c2ccc(C)cc2)nc1C | inactive | –
44 | CCc1noc(C)c1C(=O)Oc1ccc(N(C)S(=O)(=O)c2ccc(C)c(C)c2)cc1 | inactive | –
45 | Cc1ccc2nc(N(CCN(C)C)C(=O)C3=COCCO3)sc2c1 | inactive | –
46 | O=C(O)CCC(=O)N(Cc1ccccc1)Cc1ccccc1 | inactive | –
47 | O=[N+]([O-])c1ccccc1Nc1ccc(O)cc1 | inactive | –
48 | Cc1ccc(OCC(=O)Nc2ccc3oc(=O)ccc3c2)cc1C | inactive | –
49 | Cc1oc2cc(Br)c(O)c(Br)c2c1C(=O)c1ccccc1 | inactive | –
50 | CCCCn1c(SCC(=O)N2CCCC2=O)nc2cc(S(N)(=O)=O)ccc21 | inactive | –
51 | CCOC(=O)c1[nH]c2ccc(OC)cc2c1NC(=O)N1CCOCC1 | 14.7 µM (active) | –
52 | Cc1ccc(OCC(=O)N/N=C/c2ccncc2)cc1 | inactive | –

Row | SMILES | Potency | activity change, negative = inhibition
53 | CCC1OC(c2ccc([N+](=O)[O-])cc2)=Nc2ccccc21 (centres undefined) | inactive | –
54 | O=C(CSc1nnc(CN2CCCC2)n1-c1ccc(F)cc1)c1ccc2c(c1)OCO2 | inactive | –
55 | CC(=O)c1ccc2c(ccc3ccccc32)c1 | inactive | –
56 | CNC(=O)COC(=O)c1cc(-c2ccc(OC)cc2)nc2ccccc12 | inactive | –
57 | CCCOc1ccc(C(=O)CCC(=O)OC(C)C(=O)Nc2ccc(NC(C)=O)cc2)cc1 (centres undefined) | inactive | –
58 | CCOC(=O)C1CCN(C(=O)CSc2cc(=O)n(C)c3ccccc23)CC1 | 2.33 µM (active) | –
59 | COc1ccc(C(CC(=O)N2CCN(c3ccccc3)CC2)c2c(O)cc(OC)cc2OC)cc1 (centres undefined) | 11.7 µM (active) | –
60 | NNC(=O)CNC(c1ccccc1)c1cc(Cl)ccc1NC(=O)c1ccccc1 (centres undefined) | inactive | –
61 | COc1ccc(C(=O)NCc2nnc(SCC(=O)NC3=NCCS3)n2C)cc1 | inactive | –
62 | Cc1cc(S(=O)(=O)N2CCOCC2)ccc1OCC(=O)Nc1cccc(C(F)(F)F)c1 | inactive | –
63 | CCCC(O)(CCC)C(=O)NN(C(=O)CCl)c1cccc(C)c1 | 1.04 µM (active) | –
64 | c1ccc2cc3c(NCCN4CCOCC4)ccnc3cc2c1 | 0.165 µM (active) | –
65 | NC(=O)c1c(NC(=O)c2ccccc2)sc2c1CCCC2 | inactive | –
66 | COc1cc(/C(=C/c2ccccc2)c2ccccc2)c2c(c1)oc1ccccc12 | 13.1 µM (active) | –
67 | COc1cccc2cc(C(N)=O)/c(=N\NC(=O)c3ccccc3)oc12 | inactive | –
68 | COc1cc(C(=O)NCC2(c3ccccc3)CCCC2)ccc1OC(C)C | inactive | –
69 | Cc1ccc2c(=O)cc(C(=O)NCCc3ccc(S(N)(=O)=O)cc3)oc2c1C | inactive | –
70 | COc1ccc(C(=O)Nc2ccccc2C(=O)N/N=C/c2ccccc2OC)cc1 | inactive | –
71 | O=S(=O)(c1ccc(Cl)s1)N1CCC2(CC1)OCCO2 | inactive | –
72 | Cc1cc(NS(=O)(=O)c2ccccc2)no1 | inactive | –
73 | CN(C)CCN(C(=O)C1=COCCO1)c1nc2ccc(Cl)cc2s1 | inactive | –
74 | COC(=O)C(O)(c1ccc(NC(=O)c2ccco2)c(OC)c1)C(F)(F)F (centres undefined) | – | 2.22% [at 5.75 µM]
75 | CC(C)(C)[Si](OCC[C@@H]1C[C@@]1(C)[C@@H](NP(=O)(c1ccccc1)c1ccccc1)c1ccccc1)(c1ccccc1)c1ccccc1 | 2.33 µM (active) | –
76 | COCc1ccc(C(=O)NC2CC(C)(C)Cc3c2cnn3-c2ccc(C)cc2)o1 (centres undefined) | inactive | –
77 | O=C1c2cccc3c([N+](=O)[O-])ccc(c23)C(=O)N1CC1CCCO1 (centres undefined) | 10.4 µM (active) | –
78 | COc1ccc(CNc2nnnn2C)cc1 | inactive | –

Row | SMILES | Potency | activity change, negative = inhibition
79 | COc1ccc(N(CCC(=O)NCCc2ccccc2)S(=O)(=O)c2ccc(C)cc2C)cc1 | inactive | –
80 | CN1CCc2nc(SC(C(=O)O)c3ccccc3)c(C#N)c(-c3cccs3)c2C1 (centres undefined) | inactive | –
81 | O=C(COc1ccc(Cl)cc1)Nc1ccc2oc(=O)ccc2c1 | inactive | –
82 | C/C(=N\NC(=O)c1cccc([N+](=O)[O-])c1)c1cccnc1 | inactive | –
83 | COc1cc(CC(=O)N2CCC(n3nccc3NC(=O)C3CC3)CC2)cc(OC)c1OC | inactive | –
84 | O=C(CN1CCN(S(=O)(=O)c2ccc(Cl)s2)CC1)N1CCCCC1 | inactive | –
85 | CCSc1nc(O)c(C(c2cccc(OC)c2)c2c(O)nc(SCC)[nH]c2=O)c(=O)[nH]1 | inactive | –
86 | COc1ccc(-c2noc(C(C)NS(=O)(=O)c3ccc(NC(C)=O)cc3)n2)cc1 (centres undefined) | inactive | –
87 | CC(=O)Nc1ccc(NC(=O)COc2ccc(-c3ccccc3)cc2)cc1 | inactive | –
88 | O=C(NCc1ccco1)C(c1ccncc1)N(C(=O)Cn1nnc2ccccc21)c1ccccc1 (centres undefined) | inactive | –
89 | C/C(=C\c1ccco1)CN1CCC(N2CCC(C(=O)N3CCOCC3)CC2)CC1 | 5.86 µM (active) | –
90 | COc1ccc(/C(C)=N/N2CCOCC2)c(O)c1 | inactive | –
91 | Cc1nnsc1C(=O)NCc1c(F)cccc1Cl | inactive | –
92 | COc1ccc(NC(=O)c2cc(-c3cc(OC)c(OC)c(OC)c3)nc3ccccc23)c(OC)c1 | 2.62 µM (active) | –
93 | O=C(Nc1ccccc1)N1CCN(Cc2ccccc2)CC1 | inactive | –
94 | CCOC(=O)c1ccc(N2C(=O)CC(N3CCN(C(=O)c4ccccc4)CC3)C2=O)cc1 (centres undefined) | inactive | –
95 | CCCn1c(=O)c2c(C(F)(F)F)cc(-c3cccs3)nc2n(CCC)c1=O | inactive | –
96 | N#Cc1cccc(NC(=O)C2CCCN(C(=O)c3ccc(Cl)cc3)C2)c1 (centres undefined) | 9.28 µM (active) | –
97 | CCOC(=O)c1ccc(N2C(=O)CC(N3CC(C)OC(C)C3)C2=O)cc1 (centres undefined) | inactive | –
98 | COC(=O)CNC(=O)c1cc(-c2ccncc2)nc2ccccc12 | inactive | –
99 | Cc1ccc(S(=O)(=O)NNC(=O)Nc2cccc3ccccc23)cc1 | 1.85 µM (active) | –
100 | O=c1c2ccccc2nc(-c2ccco2)n1-c1ccc(Br)cn1 | inactive | –
101 | CCN(CC)S(=O)(=O)c1ccc(N2CCN(C)CC2)c(NC(=O)Nc2ccccc2F)c1 | 13.1 µM (active) | –
102 | CCN(CC)c1nc(-c2ccccc2)cc(C(F)(F)F)c1C#N | inactive | –
103 | Cn1cnnc1Sc1ccc(CN2CCN(C3CCCC3)C(CCO)C2)o1 (centres undefined) | inactive | –
104 | Nc1c(C(=O)NCc2ccccc2)nnn1Cc1cccc(Cl)c1 | inactive | –
